Source: PubChem BioAssay

experiment: MRP1 drug-resistance reversers in H69AR cells – cell-based, doxorubicin co-treatment, pilot screen (AID 601); conditions: H69AR cells, CellTiter-Glo, 72 h; compound alone cytotoxicity; at 10 µM

Compound	viability [%]
Cc1ccc(NC(=O)c2cc(-c3ccc(C)o3)nc3ccccc23)nc1	4.86
CCc1cccc(NC(=O)Cn2cc3c(n2)CCCC3)c1	94.8
CCN(CC)C(=O)C1CCCN(c2ncnc3c2cnn3-c2ccc(Cl)cc2)C1 (stereo not given)	86.1
Cc1cccc(NC(=O)CS(=O)(=O)c2cn(C)c3ccccc23)c1	90.6
O=C(CN1C(=O)c2ccccc2S1(=O)=O)NCc1ccccc1Cl	89.3
Cn1cnc2cc(NC(=O)c3ccc(Cl)cc3)ccc21	93
COC(=O)c1cn(NC(=O)C2CCCO2)c(=O)c2ccccc12 (stereo not given)	96.6
O=C(c1ccc(Cl)s1)N1CCN(c2nc3ccccc3s2)CC1	85.9
O=C(Nc1ccc(N2C(=O)C3C4C=CC(C4)C3C2=O)cc1)Nc1nncs1 (stereo not given)	87.8
CNC(=O)c1ccccc1NC(=O)c1c(O)c2c([nH]c1=O)CCCC2	109
COc1ccccc1CNC(=O)CCn1c(=O)[nH]c2ccsc2c1=O	93.9
Cc1ccc(-c2nc3cc(NC(=O)C(C)C)ccc3o2)cc1	82.4
COc1ccccc1N1CCN(C(=O)c2cc(C3CC3)on2)CC1	86.5
CCCCN(C(=O)c1ccc(Cl)cc1)C1CC2CCC(C1)N2C (stereo not given)	85.1
COc1ccc(OC)c2[nH]c(=O)c(CCNC(=O)C(C)C)cc12	88.6
COc1ccccc1S(=O)(=O)Cc1ccc(C(=O)N2CCN(c3ccccn3)CC2)o1	88.9
CCC(=O)c1cc(F)c(N2CCN(C(=O)c3ccco3)CC2)cc1C	87.9
CC(C)Cc1nnc(NS(=O)(=O)c2ccc(Cl)cc2)s1	90
COc1ccc(N2C(=O)CCC(C(=O)N3CCCCC3)C2c2ccc(OC)c(OC)c2)cc1 (stereo not given)	95.4
Cc1c(C#N)c2ccccc2n1CC(=O)N1CCc2ccccc2C1	94.9

Compound	viability [%]
COCCCNC(=O)c1ccc(CS(=O)(=O)c2ccc(OC)cc2)o1	91.6
CCCCSc1nc2c(cnn2-c2ccc(F)cc2)c(=O)[nH]1	74
COc1ccc2[nH]c(C)c(CCN3C(=O)OC(C)(C)C3(C)O)c2c1 (stereo not given)	81.5
CCCCOCCCNC(=O)COc1ccccc1	94.1
c1ccc(-c2cn3cccnc3n2)cc1	101
CCCCn1c(SCC(=O)OCC)nc2c1c(=O)[nH]c(=O)n2C	97.3
O=C(CCn1c(=O)oc2ccccc21)NCc1ccco1	91
CN(C)C(=O)N1CCN(C(=O)c2ccco2)CC1	101
CC(=O)C1=C(C)Nc2ncnn2C1c1cccc(OCc2ccccc2)c1 (stereo not given)	88.6
CC1Cc2nc(SCC(=O)N3CCCc4ccccc43)n(C)c(=O)c2S1 (stereo not given)	72
CCOC(=O)N1CCN(C(=O)c2ccc3nc4ccsc4c(=O)n3c2)CC1	89.4
CC(C)(C)SCCNC(=O)CN1C(=O)c2ccccc2S1(=O)=O	106
COc1cccc(-c2nnc(NC(C)=O)o2)c1	98.8
CCCCc1cc(=O)oc2cc(OCC(=O)N(CC)CC)c(Cl)cc12	79
CCOC(=O)CCc1c(C)nc2cc(-c3ccc(F)cc3)[nH]n2c1=O	101
CN(Cc1ccccc1)S(=O)(=O)c1ccc(S(=O)(=O)N2CCN(CCC#N)CC2)cc1	77.2
Cc1ccc(-n2c3c(cc(C(=O)NCCCN4CCOCC4)c2=O)C(=O)CC(C)(C)C3)cc1	85
COc1cc2c(cc1OC)C(c1ccc(C)o1)CC(=O)N2 (stereo not given)	89.4
O=C(Nc1ccc2c(c1)OCO2)c1ccc(CN2CCOCC2)cc1	97.3
CC1Cn2c(nnc2-c2ccc(F)cc2)S1 (stereo not given)	93.7
